Here are results for eleven molecules from PubChem BioAssay.

Test [1] in a line: resazurin metabolic signal in HepG2 cells – cell-based, resazurin fluorescence, 24 h, PK04 Diversity Set, profiling panel (AID 1172). Further: test concentration not given here. The settings on record: HepG2 viability, higher = more signal. (In general: Resazurin is reduced to fluorescent resorufin, in cell work by metabolically active cells.)
The nature of test [2]: budding yeast growth changes without added modifier – OD600, strain BY4716, 24 h, basal condition, primary screen (AID 1173). To be noted: S. cerevisiae BY4716 growth, OD600, 24 h; higher = more signal, called active from +8 up or from −8 down.
Test [3] in a line: viability profiling in MM1S myeloma cells – cell-based, resazurin fluorescence, basal, 24 h, PK04 Diversity Set, profiling panel (AID 1174). Further: test concentration not given here. The settings on record: higher = more signal, called active from +8 up or from −8 down.
Test [4] concerns the target Dihydroorotate dehydrogenase (quinone), mitochondrial (Plasmodium falciparum (isolate 3D7)) (UniProt Q08210). Description: inhibition of P. falciparum DHODH – biochemical, C-terminal His tag, absorbance 600 nm, primary screen (AID 1175).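 Further: recombinant parasite enzyme with a five histidine tag at its C terminus; test concentration not given here.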 To be noted: PfDHODH enzyme, DCIP absorbance 600 nm; higher = more signal, called active from +8 up or from −8 down.
Test [5] is described as follows: inhibition of PAO1 biofilm formation – strain PAO1, LB-PBS medium, absorbance 600 nm, primary screen (AID 1176). Further: test concentration not given here. The settings on record: P. aeruginosa PAO1 growth/biofilm, A600, 12 h; higher = more signal.
Test [6] in a line: growth modulation of vineyard yeast isolate – strain RM11-1a, OD600, basal, 24 h, primary screen (AID 1177).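 Further: cultures grown under basal conditions with no added stressor; test concentration not given here.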 The settings on record: S. cerevisiae RM11-1a growth, OD600, 24 h; higher = more signal, called active from +8 up or from −8 down.
Test [7] is described as follows: growth of efflux-deficient E. coli DRC39 – strain DRC39, OD650, 24 h, E. coli filamentation inducers, primary screen (AID 1178).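 Further: growth measured as culture turbidity by optical density at 650 nm; test concentration not given here.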 To be noted: E. coli DRC39 acrAB, higher = more signal, called active from +8 up or from −8 down.
The nature of test [8]: growth of efflux-deficient E. coli DRC39 – strain DRC39, OD650, 48 h, E. coli filamentation inducers, primary screen (AID 1179).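 Further: screen aims at cell division blockers that make cells filament.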 To be noted: E. coli DRC39 delta-acrAB growth, higher = more signal, called active from +8 up or from −8 down.
Test [9] is described as follows: viability profiling in RPMI8226 myeloma cells – cell-based, resazurin fluorescence, basal, 24 h, PK04 Diversity Set, profiling panel (AID 1180).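 Further: RPMI8826 multiple myeloma cell line at 5000 cells per well; test concentration not given here.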 The settings on record: higher = more signal.
The target of test [10] is E3 ubiquitin-protein ligase XIAP (Homo sapiens) (UniProt P98170). The experiment in a line: small molecules binding XIAP protein – biophysical, small-molecule microarray, fluorescence 635 nm, primary screen (AID 1181).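 Further: score merges 667 nm emission and signal to noise over triplicate slides.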 To be noted: higher = more signal.

The source made the active and inactive calls. Unless noted, how the calls were made is not given here.

E3 ubiquitin-protein ligase XIAP (Homo sapiens), sequence (P98170 whole entry, looked up): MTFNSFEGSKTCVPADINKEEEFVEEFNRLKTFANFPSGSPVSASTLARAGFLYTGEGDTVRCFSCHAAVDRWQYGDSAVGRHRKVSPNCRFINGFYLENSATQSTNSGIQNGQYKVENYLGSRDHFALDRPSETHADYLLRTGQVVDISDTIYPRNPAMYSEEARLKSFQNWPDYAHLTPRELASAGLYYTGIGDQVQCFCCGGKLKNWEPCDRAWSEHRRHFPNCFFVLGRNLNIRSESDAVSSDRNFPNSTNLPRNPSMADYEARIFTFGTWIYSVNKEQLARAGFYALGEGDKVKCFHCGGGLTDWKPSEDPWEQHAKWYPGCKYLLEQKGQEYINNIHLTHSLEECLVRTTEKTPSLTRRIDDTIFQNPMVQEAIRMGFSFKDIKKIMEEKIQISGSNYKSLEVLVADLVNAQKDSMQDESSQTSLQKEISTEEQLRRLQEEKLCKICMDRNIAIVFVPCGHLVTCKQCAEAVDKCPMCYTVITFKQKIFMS
Dihydroorotate dehydrogenase (quinone), mitochondrial (Plasmodium falciparum (isolate 3D7)), sequence (Q08210 whole entry, looked up): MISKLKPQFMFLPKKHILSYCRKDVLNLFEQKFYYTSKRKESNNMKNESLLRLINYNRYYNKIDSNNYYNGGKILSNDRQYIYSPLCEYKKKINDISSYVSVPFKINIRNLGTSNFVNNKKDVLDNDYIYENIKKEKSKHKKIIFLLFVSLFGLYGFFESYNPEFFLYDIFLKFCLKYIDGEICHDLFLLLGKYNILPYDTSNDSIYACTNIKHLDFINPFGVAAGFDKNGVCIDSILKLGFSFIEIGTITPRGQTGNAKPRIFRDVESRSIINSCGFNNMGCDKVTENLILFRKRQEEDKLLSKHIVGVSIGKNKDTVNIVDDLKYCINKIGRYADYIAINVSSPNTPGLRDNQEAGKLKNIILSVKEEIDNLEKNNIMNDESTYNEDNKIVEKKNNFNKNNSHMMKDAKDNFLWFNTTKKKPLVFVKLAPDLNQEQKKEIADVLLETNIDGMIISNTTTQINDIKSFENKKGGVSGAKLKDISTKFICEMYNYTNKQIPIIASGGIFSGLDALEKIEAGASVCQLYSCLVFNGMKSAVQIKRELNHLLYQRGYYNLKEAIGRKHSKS

Take `O=C1c2ccccc2[C@@]2(Cc3ccccc3N(CC(F)(F)F)C2=O)[C@H](c2ccc(CO)cc2)N1Cc1ccccc1Cl`: the z-score in test [1] was 0.0685; in test [2], 0.386 (inactive); in test [3], 0.192 (inactive); in test [5] it was 0.848 (inactive); in [6], -0.399 (inactive); in [7] it was 0.424 (inactive). Further, the values for the z-score in test [8] and in test [9] were -0.411 (inactive) and 0.638, respectively. Besides, the composite z-score is -22.2 (active) in test [4] and 0.176 in [10].

On to `COc1cc(OC)c(C(O)C2C=CC3C(=O)NC(=O)C3N2Nc2ccc(Cl)cc2Cl)cc1Br` (stereo not given), for which the z-score was -3.99 in test [1]; -14.7 (active) in test [2]; -2.48 (inactive) in test [3]; 0.338 (inactive) in test [5]; 0.695 (inactive) in test [6]; -0.0795 (inactive) in test [7]. Moreover, the results for the z-score in test [8] and in test [9] were -1.06 (inactive) and -2.27, respectively. In addition, the composite z-score in test [4] was -0.0023 (inactive); in test [10], 0.367.

Take `C[C@]1(C(=O)NC2CC2)c2ccccc2C(=O)N(Cc2cc(C(F)(F)F)cc(C(F)(F)F)c2)[C@H]1c1ccc(CO)cc1`: the z-score in [1] was 0.546; in [2], -0.66 (inactive); in test [3] it was 0.43 (inactive); in [5] it was -0.506 (inactive); in test [6], 0.558 (inactive); in test [7], 1.11 (inactive). Besides, the z-score in [8] is 0.833 (inactive); in test [9], 0.367. For the same molecule, the composite z-score in test [4] was 0.262 (inactive); in test [10] it was -0.0646.

As to `COc1ccc([Si](C)(C)[C@H]2[C@H](CC(=O)N3Cc4ccccc4C[C@H]3CO)O[C@@]3(C(=O)N(Cc4ccc(N5CCC5=O)cc4)c4ccccc43)[C@@H]2C)cc1`, the z-score in test [1] is 0.194; in test [2], -0.535 (inactive); in test [3], -1.56 (inactive); in test [5], 0.201 (inactive); in test [6], 1.83 (inactive); in test [7], -0.0476 (inactive). In addition, the z-score in [8] is -0.421 (inactive); in test [9], -1.26. Further, the composite z-score in [4] is -3.08 (inactive); in test [10], 0.216.

As for `C=C(CCCC)C(=O)CC[C@@H](OC(=O)c1cccnc1)c1ccc(CO)o1`, the z-score in [1] was 0.154; in [2] it was -0.594 (inactive); in [3], -0.16 (inactive); in test [5], 0.555 (inactive); in test [6], 0.0671 (inactive); in [7], 0.186 (inactive). Further, the z-score in [8] is -0.0608 (inactive); in test [9], 0.0739. The composite z-score in test [4] was -1.05 (inactive); in test [10], 0.0256.

With `CC(C)N1C(=O)c2ccccc2[C@](C)(C(=O)NCc2ccccc2)[C@@H]1c1ccc(CO)cc1`, the z-score in test [1] was -0.394; in test [2] it was -0.704 (inactive); in [3] it was -1.09 (inactive); in test [5] it was 1.06 (inactive); in test [6], -0.271 (inactive); in [7], 0.0861 (inactive). In addition, the z-score in test [8] is -0.681 (inactive); in [9], 0.121. Further, the composite z-score was 0.0524 (inactive) in test [4] and 0.0623 in [10].

For `CC(=O)N1Cc2ccccc2C[C@@]2(COC(c3ccc(OCCCO)cc3)=N2)C1=O`, the z-score in [1] was 1.17; in [2], -0.797 (inactive); in [3] it was -0.15 (inactive); in test [5], 2.26 (inactive); in test [6] it was -0.723 (inactive); in test [7] it was 1.73 (inactive). Besides, the z-score was 2.3 (inactive) in test [8] and 0.266 in test [9]. In addition, the composite z-score in test [4] was -0.469 (inactive); in test [10] it was 1.2.

`O=C1NCC(=O)N2[C@@H]1C[C@@H](C(=O)O)[C@H]2c1cccc(OCCO)c1`: the z-score is 0.0195 in [1]; -0.816 (inactive) in test [2]; -0.159 (inactive) in [3]; -0.53 (inactive) in test [5]; 0.569 (inactive) in [6]; -0.151 (inactive) in test [7]. Moreover, the z-score in test [8] is 0.524 (inactive); in [9], -0.828. For the same molecule, the composite z-score in test [4] is 0.97 (inactive); in [10], 3.93.

Regarding `CN1C(=O)C2C=CC(C(O)C3CC=CCC3)N(NC(=O)OC(C)(C)C)C2C1=O` (stereo not given), the z-score in test [1] is -1.53; in [2] it was -0.0428 (inactive); in test [3], -0.784 (inactive); in test [5] it was 0.503 (inactive); in test [6], -0.0874 (inactive); in [7], -0.791 (inactive). Further, the z-score in test [8] was -0.688 (inactive); in [9], -1. In addition, the composite z-score in test [4] was 0.123 (inactive); in test [10], 0.579.

On to `COc1cc2c(cc1O)C(C1CC1)N(Cc1cc3c(cc1Br)OCO3)CC2` (stereo not given), for which the z-score is -1.94 in test [1]; -2.67 (inactive) in test [2]; -3.63 (inactive) in [3]; 0.571 (inactive) in test [5]; 0.698 (inactive) in test [6]; -1.2 (inactive) in [7]. Besides, the values for the z-score in [8] and in [9] were -1.71 (inactive) and -3.52, respectively. Also, the composite z-score in test [4] was -1.55 (inactive); in test [10] it was 0.0761.

Regarding `Cc1ccc(S[C@]2(C(=O)NCC(F)(F)F)CC(=O)N(C(C)C)[C@@H]2c2ccc(CO)cc2I)cc1`, the z-score in test [1] is -0.185; in test [2], -1.52 (inactive); in test [3] it was -0.881 (inactive); in test [5], 0.786 (inactive); in [6], 0.701 (inactive); in [7] it was 0.0212 (inactive). The z-score was -0.105 (inactive) in [8] and -2.05 in test [9]. In addition, the composite z-score in [4] was 0.436 (inactive); in test [10], -0.0013.
